# Assay results from PubChem BioAssay (NCATS).
# Results filed as inconclusive are left out. Activity calls are given as the source filed them. Calls come from the whole dose curve; as a rule, active = well fitted curve in the direction sought with a large enough effect; inconclusive = small, poorly fitted or top-dose-only effect, or another doubt; inactive = no such curve, though single readings can be large; an effect the other way counts as inactive or inconclusive.
# Assays:
# [1] = qHTS of pediatric cancer cell lines to identify multiple opportunities for drug repurposing: Primary screen for SJ-GBM2 cells (AID 1347091)
# Method in brief: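 Eight- or eleven-point concentration series, 48 h treatment at 37 degrees C in growth media; readout CellTiter-Glo luminescence. Potency and efficacy were taken from the concentration-response curves.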
# [2] = qHTS of pediatric cancer cell lines to identify multiple opportunities for drug repurposing: Primary screen for A673 cells (AID 1347092); note: nearly all actives have a fitted effect of over 45% in size
# Method in brief: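 Luminescence from CellTiter-Glo, taken after 15 min at room temperature, served as the proxy for metabolically active cells following 48 h treatment. Both potency and efficacy were taken from curves fitted to the titration data.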
# [3] = qHTS of pediatric cancer cell lines to identify multiple opportunities for drug repurposing: Primary screen for SK-N-MC cells (AID 1347093)
# Method in brief: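 Metabolically active cells were quantified by ATP-dependent luminescence (CellTiter-Glo, 15 min at room temperature) following 48 h treatment. Cells had been plated at 500-1,000 per well and settled for 5 h beforehand.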
# [4] = qHTS of pediatric cancer cell lines to identify multiple opportunities for drug repurposing: Primary screen for Saos-2 cells (AID 1347097); note: nearly all actives have a fitted effect of over 40% in size
# Method in brief: (§1)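 Cells seeded at 500-1,000 cells/well in growth media, rested 5 hours at 37 degrees C, 5% CO2, then dosed; MIPE compounds at 11-point (from 0.78 nM) and NPC at 8-point (from 0.59 nM) final concentrations. Viability by CellTiter-Glo luminescence after 48 hours.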
# [5] = qHTS of pediatric cancer cell lines to identify multiple opportunities for drug repurposing: Primary screen for NB-EBc1 cells (AID 1347095)
# Method in brief: as §1
# [6] = qHTS of pediatric cancer cell lines to identify multiple opportunities for drug repurposing: Primary screen for U-2 OS cells (AID 1347096); note: nearly all actives have a fitted effect of over 50% in size
# Method in brief: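 Cells (500-1,000/well) in growth media were settled 5 h at 37 degrees C, then given compounds for 48 h. Viability was read as CellTiter-Glo luminescence. Primary runs used MIPE at 11 points (0.78 nM-46 µM) and NPC at 8 points (0.59 nM-46 µM); follow-ups used 11 points.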
# [7] = qHTS of pediatric cancer cell lines to identify multiple opportunities for drug repurposing: Primary screen for NB1643 cells (AID 1347099); note: nearly all actives have a fitted effect of over 50% in size
# Method in brief: as §1
# [8] = qHTS of pediatric cancer cell lines to identify multiple opportunities for drug repurposing: Primary screen for BT-37 cells (AID 1347094)
# Method in brief: as §1
# [9] = qHTS of pediatric cancer cell lines to identify multiple opportunities for drug repurposing: Primary screen for SK-N-SH cells (AID 1347098); note: nearly all actives have a fitted effect of over 65% in size
# Method in brief: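 Cells (500-1,000/well) rested 5 h, then received compounds for 48 h; metabolically active cells were measured by CellTiter-Glo luminescence. Final concentrations spanned up to 46 µM (MIPE, 11-point) or 0.59 nM-46 µM (NPC, 8-point) in primary screens, 11-point in follow-ups.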
# Potency is the fitted concentration of half-maximal effect.
smiles,measurement,setting,value
Cc1c(O)cccc1C(=O)N[C@@H](CSc1ccccc1)[C@H](O)CN1C[C@H]2CCCC[C@@H]2C[C@@H]1C(=O)NC(C)(C)C,Potency,[1],18.7 µM (active)
same,Potency,[2],23.5 µM (active)
same,Potency,[3],16.6 µM (active)
same,Potency,[4],26.4 µM (active)
C=CCc1ccc(O)c(-c2ccc(O)c(CC=C)c2)c1,Potency,[2],23.5 µM (active)
same,Potency,[3],23.5 µM (active)
same,Potency,[5],inactive
same,Potency,[6],inactive
same,Potency,[4],18.7 µM (active)
same,Potency,[7],inactive
Cc1ccn(-c2ccc(-c3ncco3)cc2)c(=O)c1-c1ccc2nc(N)ncc2c1,Potency,[3],3.32 µM (active)
same,Potency,[5],inactive
same,Potency,[6],inactive
same,Potency,[7],inactive
O=C(NCc1ccccc1)c1csc(Nc2ccncn2)n1,Potency,[2],23.5 µM (active)
same,Potency,[3],20.9 µM (active)
same,Potency,[8],17.2 µM (active)
same,Potency,[5],14.8 µM (active)
same,Potency,[4],11.8 µM (active)
same,Potency,[7],13.2 µM (active)
COc1ccc(-c2cc(=O)c3c(O)cc(O)cc3o2)cc1O,Potency,[2],4.69 µM (active)
same,Potency,[3],2.64 µM (active)
same,Potency,[8],21.7 µM (active)
same,Potency,[5],11.8 µM (active)
same,Potency,[6],inactive
same,Potency,[4],18.7 µM (active)
same,Potency,[9],24.1 µM (active)
same,Potency,[7],4.69 µM (active)
CC1=C(/C=C/C(C)=C/C=C/C(C)=C/C(=O)Nc2ccc(O)cc2)C(C)(C)CCC1,Potency,[2],6.68 µM (active)
same,Potency,[3],6.68 µM (active)
same,Potency,[8],15.5 µM (active)
same,Potency,[6],26.6 µM (active)
same,Potency,[4],23.7 µM (active)
Cc1c(NC(=O)c2ccc(C(C)(C)C)cc2)cccc1-c1cn(C)c(=O)c(Nc2ccc(C(=O)N3CCOCC3)cc2)n1,Potency,[2],9.35 µM (active)
same,Potency,[3],18.7 µM (active)
same,Potency,[5],18.7 µM (active)
O=C(Nc1cccc(Br)c1)c1cccc(S(=O)(=O)N2CCCCCC2)c1,Potency,[6],inactive
CC[C@]1(O)C[C@@H]2CN(CCc3c([nH]c4ccccc34)[C@@](C(=O)OC)(c3cc4c(cc3OC)N(C=O)[C@@H]3C45CCN4CC=C[C@](CC)([C@H]45)[C@@H](OC(C)=O)[C@]3(O)C(=O)OC)C2)C1 (stereo not given in full),Potency,[3],20.9 µM (active)
same,Potency,[8],inactive
same,Potency,[6],inactive
COC[C@@H](c1ccc(C(F)(F)F)cc1)N1CCN(C2(C)CCN(C(=O)c3c(C)ncnc3C)CC2)C[C@H]1C,Potency,[3],3.32 µM (active)
same,Potency,[8],inactive
same,Potency,[5],inactive
same,Potency,[9],5.41 µM (active)
same,Potency,[7],18.7 µM (active)
O=C1NC(=O)C(=Cc2cccc(C(F)(F)F)c2)S1,Potency,[6],inactive
same,Potency,[9],inactive
CC(C)[C@H](CO)Nc1nc(Nc2ccc(C(=O)O)c(Cl)c2)c2ncn(C(C)C)c2n1,Potency,[5],23.5 µM (active)
same,Potency,[6],inactive
same,Potency,[4],18.7 µM (active)
CCOc1ccc(Nc2nc(-c3c(C)nc4ccccn34)cs2)cc1,Potency,[2],0.003 µM (active)
same,Potency,[3],0.0047 µM (active)
same,Potency,[6],inactive
same,Potency,[9],inactive
same,Potency,[7],inactive
Oc1ccc(C2CCN(c3ccnc4ccccc34)CC2)cc1O,Potency,[5],23.5 µM (active)
same,Potency,[4],inactive
C=C1C(=O)OC2C=C(C)CCC=C(C)CCC12 (stereo not given),Potency,[8],inactive
same,Potency,[6],inactive
same,Potency,[4],33.2 µM (active)
same,Potency,[9],inactive
same,Potency,[7],23.5 µM (active)
Cc1ccc(Nc2cc(-c3cccc(N4C(=O)c5ccccc5C4=O)c3)ncn2)cc1NS(C)(=O)=O,Potency,[1],inactive
same,Potency,[6],inactive
same,Potency,[4],33.2 µM (active)
COC(=O)N[C@H](C(=O)N1CCC[C@@H]1c1ncc(-c2ccc(-c3ccc(-c4cnc([C@@H]5CCCN5C(=O)[C@@H](NC(=O)OC)C(C)C)[nH]4)cc3)cc2)[nH]1)C(C)C,Potency,[1],23.5 µM (active)
same,Potency,[5],26.4 µM (active)
same,Potency,[4],18.7 µM (active)
same,Potency,[9],inactive
C[C@]12CCC3c4ccc(O)cc4CCC3C1CCC2=O (stereo not given in full),Potency,[3],inactive
same,Potency,[8],inactive
same,Potency,[5],inactive
same,Potency,[6],inactive
same,Potency,[9],inactive
CC1(C)CCC2=C(O1)c1ccccc1C(=O)C2=O,Potency,[2],23.5 µM (active)
same,Potency,[3],23.5 µM (active)
same,Potency,[5],18.7 µM (active)
same,Potency,[6],inactive
same,Potency,[7],23.5 µM (active)
O=C1NC(=O)C(=Cc2ccc(-c3ccc(F)cc3)o2)S1,Potency,[1],inactive
same,Potency,[7],18.7 µM (active)
COC(=O)C1=CO[C@@H](O)[C@@H]2C(CO)=CC[C@@H]12,Potency,[2],inactive
same,Potency,[3],29.6 µM (active)
same,Potency,[8],inactive
same,Potency,[6],inactive
same,Potency,[4],inactive
O=C(O)c1c(Cl)c(Cl)c(Cl)c(Cl)c1-c1c2cc(I)c(=O)c(I)c-2oc2c(I)c(O)c(I)cc12,Potency,[9],24.1 µM (active)
O=C(Nc1cc(Cl)cc2c1[nH]c1cnccc12)c1cccnc1,Potency,[2],14.8 µM (active)
same,Potency,[3],4.18 µM (active)
same,Potency,[4],inactive
same,Potency,[9],24.1 µM (active)
CCn1c(C(=O)N(C2CC2)C2CC2)cc2c3c(ncn3C)c(Nc3cc(C)n(C)n3)nc21,Potency,[8],inactive
same,Potency,[5],inactive
same,Potency,[6],inactive
COCCOC(=O)C1=C(C)NC2=C(C(=O)CC(c3ccccc3OC)C2)C1c1cccc(O)c1 (stereo not given),Potency,[2],23.5 µM (active)
same,Potency,[3],18.7 µM (active)
same,Potency,[5],18.7 µM (active)
same,Potency,[6],inactive
same,Potency,[9],13.6 µM (active)
same,Potency,[7],20.9 µM (active)
CN(C)Cc1ccc(-c2nc3cccc4c3n2CCNC4=O)cc1,Potency,[2],11.8 µM (active)
same,Potency,[3],11.8 µM (active)
same,Potency,[5],16.6 µM (active)
same,Potency,[6],inactive
same,Potency,[9],21.5 µM (active)
same,Potency,[7],23.5 µM (active)
CO[C@H]1C(=O)[C@]2(C)[C@@H](OC)C[C@H]3OC[C@@]3(OC(C)=O)[C@H]2[C@H](OC(=O)c2ccccc2)[C@]2(O)C[C@H](OC(=O)[C@H](O)[C@@H](NC(=O)OC(C)(C)C)c3ccccc3)C(C)=C1C2(C)C,Potency,[2],0.001 µM (active)
same,Potency,[3],29.6 µM (active)
same,Potency,[6],inactive
same,Potency,[9],inactive
same,Potency,[7],inactive
CCS(=O)(=O)N1CC(CC#N)(n2cc(-c3ncnc4[nH]ccc34)cn2)C1,Potency,[2],14.8 µM (active)
same,Potency,[6],inactive
same,Potency,[4],inactive
same,Potency,[9],13.6 µM (active)
same,Potency,[7],11.8 µM (active)
CC(C)n1cnc2c(NCCCCCCNC(=O)OC(C)(C)C)nc(NCCO)nc21,Potency,[2],18.7 µM (active)
same,Potency,[5],inactive
same,Potency,[6],inactive
same,Potency,[4],inactive
same,Potency,[9],inactive
same,Potency,[7],inactive
c1ccc2c(-c3cnn4cc(-c5ccc(N6CCNCC6)cc5)cnc34)ccnc2c1,Potency,[6],inactive
COc1ccc(Cc2ccc(NC(N)=O)cc2)cc1-c1cccc(Cl)c1,Potency,[3],18.7 µM (active)
same,Potency,[5],inactive
same,Potency,[6],inactive
same,Potency,[7],16.6 µM (active)
CNC1CCC(N(Cc2cccc(-c3ccncc3)c2)C(=O)c2sc3c(F)ccc(F)c3c2Cl)CC1 (stereo not given),Potency,[3],1.18 µM (active)
same,Potency,[4],18.7 µM (active)
same,Potency,[9],19.2 µM (active)
same,Potency,[7],18.7 µM (active)
CC1CCC(C(=O)N(c2cc(C#CC(C)(C)C)sc2C(=O)O)C2CCC(O)CC2)CC1 (stereo not given),Potency,[1],inactive
same,Potency,[6],inactive
same,Potency,[9],inactive
same,Potency,[7],20.9 µM (active)
NC(=O)[C@@H](CCC(F)(F)F)N(Cc1ccc(-c2ncon2)cc1F)S(=O)(=O)c1ccc(Cl)cc1,Potency,[3],23.5 µM (active)
same,Potency,[5],inactive
same,Potency,[6],inactive
same,Potency,[9],inactive
same,Potency,[7],23.5 µM (active)
CC(C)(C)C(=O)Oc1ccc2c(c1)nc(NC(=O)c1cccc([N+](=O)[O-])c1)n2CCCO,Potency,[3],20.9 µM (active)
same,Potency,[6],inactive
same,Potency,[4],inactive
CCOC(CN1C(=O)[C@](CC(=O)Nc2ccc(C)cc2)(NC(=O)Nc2ccc(C)cc2)c2ccccc21)OCC,Potency,[3],11.8 µM (active)
same,Potency,[6],inactive
same,Potency,[9],inactive
same,Potency,[7],16.6 µM (active)
CC(=O)N(C)C1(c2ccccc2)CCN(CCC[C@]2(c3ccc(Cl)c(Cl)c3)CCCN(C(=O)c3ccccc3)C2)CC1,Potency,[3],20.9 µM (active)
same,Potency,[8],30.6 µM (active)
same,Potency,[4],33.2 µM (active)
same,Potency,[7],23.5 µM (active)
COc1cccc([C@@H](C)NCCCc2ccccc2Cl)c1,Potency,[3],11.8 µM (active)
same,Potency,[8],inactive
same,Potency,[4],inactive
same,Potency,[7],20.9 µM (active)
